Assay [1] concerns the target Calcium and integrin-binding protein 1 (Homo sapiens) (UniProt Q99828). The assay can be described thus: Primary qHTS for Identification of Calcium Integrin Binding Protein 1 (CIB1) Competitor (AID 1508620).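 Note: GST tagged CIB1 binding a fluorescein labelled alphaIIb integrin peptide tracer; top concentration of the series differs between compounds; % is set by controls: 0 for no effect and ±100 for the full control effect.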 Summed up:
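Fluorescence polarization competition: CIB1-GST (1 uM final) preincubated with compound 15 min at room temperature, then FITC-labeled alphaIIb peptide (100 nM final) added for another 15 min. Polarization read at Ex 480/Em 540.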
In general terms: Quantitative high-throughput screening tests each substance at several concentrations.

Assay [2] in a line: Primary qHTS for small molecule stabilizers of the endoplasmic reticulum resident proteome: Secreted ER Calcium Modulated Protein (SERCaMP) assay (AID 1508630). Note: % is set by controls: 0 for no effect and ±100 for the full control effect. The essentials:
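The SH-SY5Y reporter protocol was run at 3 concentrations up to 38.3 uM (primary) or 11 concentrations (follow-up): 16 h compound, 100 nM thapsigargin for 4 h, then extracellular luciferase luminescence.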

In assay [3] the target is Cytochrome P450 2D6 (Homo sapiens) (UniProt P10635). The assay is described as follows: Cytochrome P450 family 2 subfamily D member 6 (CYP2D6) small molecule antagonists: luciferase biochemical (cell-free) qHTS assay (AID 1645840; active = well fitted curve in the direction sought with a large enough effect in the repeat runs; an effect the other way counts as inactive or inconclusive; note: nearly all actives have a fitted effect of over 55% in size; note: potency is the fitted concentration of half-maximal effect; for activity change, negative = inhibition: % is set by controls: 0 for no effect and ±100 for the full control effect). The essentials:
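P450-Glo CYP2D6 system: proluciferin substrate converted by enzyme to luciferin, read by luminescence proportional to activity. Enzyme-substrate mix with compound 10 min at room temperature, then NADPH regeneration 1 h before detection reagent.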

For assay [4], the target named is Cytochrome P450 2C9 (Homo sapiens) (UniProt P11712). The assay can be described thus: Cytochrome P450 family 2 subfamily C member 9 (CYP2C9) small molecule antagonists: luciferase biochemical (cell-free) qHTS assay (AID 1645842; active = well fitted curve in the direction sought with a large enough effect in the repeat runs; an effect the other way counts as inactive or inconclusive; note: nearly all actives have a fitted effect of over 55% in size; note: potency is the fitted concentration of half-maximal effect; for activity change, negative = inhibition: % is set by controls: 0 for no effect and ±100 for the full control effect). Summed up:
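P450-Glo CYP2C9 system: proluciferin substrate with enzyme in mix containing 0.4% BSA, 10 min at room temperature, then NADPH regeneration solution added and incubated 1 h at 37C. Detection reagent stopped reaction; luminescence read after 20 min as RLU.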

Assay [5] is described as follows: Primary qHTS for inhibitors of nuclear receptor binding SET domain protein 2 (NSD2) in an isogenic RCH-ACV NSD2 p.E1099K mutant (9B) (AID 1645876). Note: nearly all actives have a fitted effect of over 70% in size. Note: potency is the fitted concentration of half-maximal effect.
A short description of assay [6]: A High-Content qHTS Against Drug Library for the Identification of Small Molecules that Inhibit DYT1 Early Onset Primary Dystonia-Associated Cell Pathology (AID 1645839; calls by dose curve). Summed up:
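Induced EGFP-delE TorsinA cells are imaged after 48 h of compound treatment. Punctate fusion-protein distribution gives the %pathology value, while nuclei counts flag toxicity. Wild-type EGFP-hTOR1A cells define the normal pattern.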

Assay [7] in a line: Cytotoxicity counterscreen for inhibitors of SARS-CoV-2 cell entry (AID 1645845; calls by dose curve; note: nearly all actives have a fitted effect of over 50% in size). Summed up: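 After a 15 min room-temperature ATPLite 1step step, luminescence reflected ATP remaining in HEK293-ACE2 cells exposed to compound for 1 h plus 48 h at 37 C, with percent activity set by cell and no-cell controls.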
On the technique in general: Counterscreens check selectivity or assay interference.

Assay [8] in a line: Primary qHTS to identify inhibitors of SARS-CoV-2 cell entry (AID 1645846; calls by dose curve; note: nearly all actives have a fitted effect of over 45% in size). Conditions: activity change, negative = inhibition: at 57.1 µM (top of the series) unless noted. The essentials:
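Inhibition of spike-mediated entry was scored in human ACE2-transfected Expi293F cells. Particles were MLV-pseudotyped with Wuhan-Hu-1 S carrying a 19-aa C-terminal deletion; signal was luciferase after two days, scaled between spike PP and fusion-protein-free PP.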

A short description of assay [9]: Primary qHTS for inhibitors of nuclear receptor binding SET domain protein 2 (NSD2) in an RCH-ACV wild type WT cells (2C) (AID 1645877). Note: % is set by controls: 0 for no effect and ±100 for the full control effect; nearly all actives have a fitted effect of over 70% in size.
The target of assay [10] is Rap guanine nucleotide exchange factor 3 (Homo sapiens) (UniProt O95398). The assay can be described thus: Confirmatory qHTS for agonist of cAMP-regulated guanine nucleotide exchange factor 3 (EPAC1) (AID 1645881).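 Note: EPAC1 catalysed release of BODIPY-GDP from Rap1B seen as fluorescence loss; 100% = effect of cAMP agonist control; nearly all actives have a fitted effect of over 75% in size.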

In PubChem BioAssay (NCATS) one finds Potency, outcome and activity change, negative = inhibition data, which are given here for 14 compounds.

Values joined by “and” are separate entries in the source; they are usually repeats but may differ in a detail not shown here. Equal values may be shown once. Inconclusive results are not listed. Active and inactive are the calls of the source. Unless noted, calls come from the whole dose curve; as a rule, active = well fitted curve in the direction sought with a large enough effect; inconclusive = small, poorly fitted or top-dose-only effect, or another doubt; inactive = no such curve, though single readings can be large; an effect the other way counts as inactive or inconclusive.

Sequence of Calcium and integrin-binding protein 1 (Homo sapiens) (Q99828 whole entry, looked up): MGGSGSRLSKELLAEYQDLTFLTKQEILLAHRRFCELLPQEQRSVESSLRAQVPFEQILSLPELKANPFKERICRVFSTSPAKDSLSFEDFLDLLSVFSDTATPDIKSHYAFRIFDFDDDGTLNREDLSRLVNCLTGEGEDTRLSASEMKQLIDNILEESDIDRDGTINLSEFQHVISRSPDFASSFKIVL
Sequence of Cytochrome P450 2C9 (Homo sapiens) (P11712 whole entry, looked up): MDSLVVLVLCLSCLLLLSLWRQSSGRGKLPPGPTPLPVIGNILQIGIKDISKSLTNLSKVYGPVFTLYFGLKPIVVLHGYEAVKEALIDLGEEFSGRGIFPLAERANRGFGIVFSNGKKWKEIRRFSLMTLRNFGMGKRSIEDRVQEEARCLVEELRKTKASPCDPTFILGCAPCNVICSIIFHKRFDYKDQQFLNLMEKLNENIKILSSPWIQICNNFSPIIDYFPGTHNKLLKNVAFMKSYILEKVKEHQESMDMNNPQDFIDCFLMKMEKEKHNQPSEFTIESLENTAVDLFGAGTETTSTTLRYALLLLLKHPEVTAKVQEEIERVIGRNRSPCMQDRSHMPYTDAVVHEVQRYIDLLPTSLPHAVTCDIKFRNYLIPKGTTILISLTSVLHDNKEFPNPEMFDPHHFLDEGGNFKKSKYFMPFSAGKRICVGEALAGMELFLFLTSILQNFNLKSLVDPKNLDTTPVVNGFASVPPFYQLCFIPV
Sequence of Cytochrome P450 2D6 (Homo sapiens) (P10635 whole entry, looked up): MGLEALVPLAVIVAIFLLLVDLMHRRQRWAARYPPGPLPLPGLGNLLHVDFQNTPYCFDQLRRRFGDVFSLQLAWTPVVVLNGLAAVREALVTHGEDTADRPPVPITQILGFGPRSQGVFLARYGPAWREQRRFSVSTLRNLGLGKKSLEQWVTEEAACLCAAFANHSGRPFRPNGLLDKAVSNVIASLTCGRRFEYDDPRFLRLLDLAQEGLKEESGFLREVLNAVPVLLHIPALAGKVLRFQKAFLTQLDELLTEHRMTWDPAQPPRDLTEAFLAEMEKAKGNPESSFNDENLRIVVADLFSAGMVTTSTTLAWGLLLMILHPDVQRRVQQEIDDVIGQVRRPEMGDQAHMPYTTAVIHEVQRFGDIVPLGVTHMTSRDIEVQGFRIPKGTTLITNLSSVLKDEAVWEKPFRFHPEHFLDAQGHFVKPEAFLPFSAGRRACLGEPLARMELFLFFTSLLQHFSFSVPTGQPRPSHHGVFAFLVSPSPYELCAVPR
Sequence of Rap guanine nucleotide exchange factor 3 (Homo sapiens) (O95398 whole entry, looked up): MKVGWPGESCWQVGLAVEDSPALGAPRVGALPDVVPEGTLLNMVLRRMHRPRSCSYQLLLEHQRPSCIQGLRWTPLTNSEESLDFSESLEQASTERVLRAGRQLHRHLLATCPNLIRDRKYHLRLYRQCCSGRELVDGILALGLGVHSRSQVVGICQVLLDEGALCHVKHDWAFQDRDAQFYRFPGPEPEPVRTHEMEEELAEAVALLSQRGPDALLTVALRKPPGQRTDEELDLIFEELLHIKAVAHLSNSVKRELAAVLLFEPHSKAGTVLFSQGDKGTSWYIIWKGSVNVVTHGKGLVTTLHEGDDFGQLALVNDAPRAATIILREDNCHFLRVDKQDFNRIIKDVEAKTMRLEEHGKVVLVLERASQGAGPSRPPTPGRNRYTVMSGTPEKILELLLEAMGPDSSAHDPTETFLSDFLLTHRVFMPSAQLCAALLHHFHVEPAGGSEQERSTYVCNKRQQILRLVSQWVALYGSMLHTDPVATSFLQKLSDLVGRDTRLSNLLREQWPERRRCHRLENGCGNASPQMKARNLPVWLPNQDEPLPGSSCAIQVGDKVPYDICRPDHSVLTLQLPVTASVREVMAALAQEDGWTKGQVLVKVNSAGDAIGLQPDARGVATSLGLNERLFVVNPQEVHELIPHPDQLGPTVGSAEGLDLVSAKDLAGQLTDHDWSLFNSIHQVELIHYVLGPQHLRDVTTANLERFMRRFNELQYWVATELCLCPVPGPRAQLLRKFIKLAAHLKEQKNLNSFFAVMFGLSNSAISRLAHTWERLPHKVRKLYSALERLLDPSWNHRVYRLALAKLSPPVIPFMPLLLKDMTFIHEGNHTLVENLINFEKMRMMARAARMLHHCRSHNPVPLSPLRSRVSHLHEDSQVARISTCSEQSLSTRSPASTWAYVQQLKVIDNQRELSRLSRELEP

On to `COc1cc(CC(C)N)c(OC)cc1Br` (configuration not stated), for which the Potency entry in assay [1] and in assay [4] was “inactive” each time. The result in [2] was inactive. For the same compound, the results for the Potency in assay [3] and in assay [5] were 29.2 µM (active) and 10.1 µM (active), respectively.
For the compound `C[C@]12Cc3nonc3C[C@@H]1CC[C@@H]1[C@@H]2CC[C@@]2(C)[C@H]1CC[C@]2(C)O`, the Potency entry in assay [1] and in [3] was “inactive” in each case. Besides, the result in assay [2] and in assay [6] was inactive. Moreover, the Potency in assay [5] is 21.1 µM (active).
Take `CCC(=O)O[C@H]1CC[C@H]2[C@@H]3CCC4=CC(=O)CC[C@]4(C)[C@H]3CC[C@]12C`: the Potency result in assay [1], in assay [7] and in assay [8] was “inactive” in each case. The outcome in [2] was inactive. In addition, the Potency in assay [3] was 16.9 µM (active); in assay [4], 24.5 µM (active) and 10.7 µM (active); in assay [5], 23.7 µM (active).
Take `Cc1nc2ccccc2c(=O)n1-c1ccccc1Cl`: in [1], the Potency result was “inactive”. Moreover, the result in [2] and in [6] was inactive. Further, the Potency in assay [4] was 27.7 µM (active).
In the case of `O=C1CN2CCOC2(c2ccccc2Cl)c2cc(Cl)ccc2N1` (configuration not stated), the Potency result in assay [1], in assay [4], in [7], in assay [5] and in assay [9] was “inactive” throughout. The outcome in assay [2] was inactive. The activity change, negative = inhibition in [8] was -6.92%.
`C=CCN1CC[C@]23CCCC[C@H]2[C@H]1Cc1ccc(O)cc13`: the Potency result in assay [1], in assay [4], in [7] and in assay [5] was “inactive” throughout. Also, the outcome in [2] and in [6] was inactive.
Turning to `C[C@H](N)[C@H](O)c1ccc(O)c(O)c1`, the Potency entry in assay [1], in assay [4], in assay [7], in [5] and in [9] was “inactive” each time. Also, the outcome in assay [2], in [6] and in [10] was inactive. Moreover, the activity change, negative = inhibition in assay [8] was -20.4%.
On to `C[C@]12CC[C@H](O)CC1=CC[C@@H]1[C@@H]2CC[C@]2(C)C(=O)CC[C@@H]12`, for which the Potency result in assay [1], in [4], in [7] and in [9] was “inactive” throughout. Moreover, the result in assay [2] and in assay [6] was inactive.
Regarding `O=C(CCl)c1ccc(Cl)cc1Cl`, the Potency entry in assay [1], in assay [3], in assay [5] and in [9] was “inactive” in each case. The outcome in assay [2] was inactive.
Take `Nc1ccc(N)cc1`: the Potency entry in assay [1] and in assay [5] was “inactive” in each case. In addition, the outcome in [2] was inactive. Besides, the Potency in assay [3] is 3.09 µM (active); in [4], 15.5 µM (active).
`CNC(=O)NC(O)C(Cl)(Cl)Cl` (configuration not stated): the Potency entry in [1], in assay [3] and in assay [4] was “inactive” each time. Also, the compound was classed as inactive in assay [6].
In the case of `O=C(CBr)Nc1ccc(Cl)cc1C(=O)c1ccccc1F`, the Potency entry in [1], in assay [5] and in assay [9] was “inactive” in each case. The outcome in [2] and in [6] was inactive.
For the compound `COc1ccc2c(C(=O)c3ccc(Cl)cc3)c(C)n(CC(=O)O)c2c1`, the Potency entry in assay [1], in [3] and in assay [5] was “inactive” throughout. The result in [2] and in [6] was inactive.
Consider `CC[C@H]1C[C@@H]2C[C@H]3c4[nH]c5ccc(OC)cc5c4CCN(C2)[C@@H]13`, for which the Potency entry in [1] and in [4] was “inactive” each time. In assay [6], the call was inactive. Further, in [3], the Potency was 0.278 µM (active).
